Activity calls are given as the source filed them. How the source made its calls: active means hit-call score of the fitted dose curve at least 0.9, where 1 is the maximum; inactive means score below 0.9.
Experiments:
[1] = BSK_hDFCGF_SRB: Viability Assessment in the BioMAP Diversity Plus: hDFCGF Assay (AID 2283061); conditions: primary human foreskin fibroblasts;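 further: cells exposed to compound for 24 h before the read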
In short: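 SRB-based viability read on primary human skin fibroblasts at 24 h: TCA fixation, 0.1% dye, 560 nm. Gain or loss of signal is fitted against the DMSO negative control.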

[2] = read-out: TIMP metallopeptidase inhibitor 1 (TIMP1), TIMP1 (gene 7076); assay: BSK_hDFCGF_TIMP1: BioMAP Diversity Plus: hDFCGF Assay for TIMP metallopeptidase inhibitor 1 (TIMP1) Biomarker Activity (AID 2283062); conditions: primary human foreskin fibroblasts; actives raise or lower the signal
In short: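 Bidirectional curve fitting against DMSO baseline yielded this endpoint, based on ELISA detection of TIMP-1 in primary human foreskin fibroblasts exposed to compound for 24 h.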

[3] = read-out: Monokine induced gamma interferon (MIG), CXCL9 (gene 4283); assay: BSK_hDFCGF_MIG: BioMAP Diversity Plus: hDFCGF Assay for Monokine induced gamma interferon (MIG) Biomarker Activity (AID 2283063); conditions: primary human foreskin fibroblasts; actives raise or lower the signal
In short: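 Endpoint derived by bidirectional fitting relative to DMSO; MIG quantified via ELISA in primary human foreskin fibroblasts harvested 24 h after dosing.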

[4] = read-out: Matrix Metallopeptidase 1 (MMP1), MMP1 (gene 4312); assay: BSK_hDFCGF_MMP1: BioMAP Diversity Plus: hDFCGF Assay for Matrix Metallopeptidase 1 (MMP1) Biomarker Activity (AID 2283064); conditions: primary human foreskin fibroblasts; actives raise or lower the signal
In short: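 Primary human foreskin fibroblasts in the hDFCGF system were dosed with test chemical, and MMP1 was measured by ELISA 24 h later. Values come from bidirectional curve fitting against the DMSO baseline.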

[5] = read-out: Vascular cell adhesion molecule 1 (VCAM1), VCAM1 (gene 7412); assay: BSK_hDFCGF_VCAM1: BioMAP Diversity Plus: hDFCGF Assay for Vascular cell adhesion molecule 1 (VCAM1) Biomarker Activity (AID 2283065); conditions: primary human foreskin fibroblasts; actives raise or lower the signal;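 on AC50: VCAM-1 protein level quantified by ELISA after 24 h chemical exposure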
In short: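 Measured after 24 h chemical treatment of primary human skin fibroblasts, VCAM-1 was detected by ELISA and concentration-response analysed in both directions versus DMSO vehicle.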

[6] = read-out: Plasminogen activator inhibitor-1 (PAI1), SERPINE1 (gene 5054); assay: BSK_hDFCGF_PAI1: BioMAP Diversity Plus: hDFCGF Assay for Plasminogen activator inhibitor-1 (PAI1) Biomarker Activity (AID 2283066); conditions: primary human foreskin fibroblasts; actives raise or lower the signal
In short: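 PAI-1 levels, determined by ELISA, served as the endpoint in human foreskin fibroblast cultures exposed to compound for 24 h, with DMSO as baseline.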

[7] = read-out: Intercellular Adhesion Molecule 1 (ICAM1), ICAM1 (gene 3383); assay: BSK_KF3CT_ICAM1: BioMAP Diversity Plus: KF3CT Assay for Intercellular Adhesion Molecule 1 (ICAM1) Biomarker Activity (AID 2283067); conditions: primary human keratinocytes with fibroblasts; actives raise or lower the signal
In short: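 Bidirectional curve fitting against a DMSO baseline was applied to ICAM-1 ELISA signal from primary human skin co-cultures harvested 24 h after treatment, with SRB staining of parallel wells for overt cytotoxicity.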

[8] = read-out: Interferon-gamma inducible Protein 10 (IP10), CXCL10 (gene 3627); assay: BSK_KF3CT_IP10: BioMAP Diversity Plus: KF3CT Assay for Interferon-gamma inducible Protein 10 (IP10) Biomarker Activity (AID 2283068); conditions: primary human keratinocytes with fibroblasts; actives raise or lower the signal
In short: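 KF3CT co-culture (keratinocytes + foreskin fibroblasts), 24 h compound, IP-10 by ELISA; bidirectional fit vs DMSO baseline.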

[9] = BSK_KF3CT_SRB: Viability Assessment in the BioMAP Diversity Plus: KF3CT Assay (AID 2283069); conditions: primary human keratinocytes with fibroblasts;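 further: total protein by sulforhodamine B staining as a cytotoxicity measure; read 24 h after compound addition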
In short: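 Human primary keratinocyte plus foreskin fibroblast co-culture exposed to chemicals for 24 h. Total protein measured by 0.1% sulforhodamine B staining after 10% TCA fixation, read at 560 nm; bidirectional fitting versus DMSO baseline.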

[10] = read-out: Interleukin-1 alpha (IL1a), IL1A (gene 3552); assay: BSK_KF3CT_IL1a: BioMAP Diversity Plus: KF3CT Assay for Interleukin-1 alpha (IL1a) Biomarker Activity (AID 2283070); conditions: primary human keratinocytes with fibroblasts; actives raise or lower the signal
In short: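 Human keratinocyte plus foreskin fibroblast primary co-culture, sampled 24 h after chemical dosing. IL-1a measured by ELISA; responses fitted bidirectionally against DMSO baseline (negative control), so gain or loss of signal both count.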

[11] = read-out: TIMP metallopeptidase inhibitor 2 (TIMP2), TIMP2 (gene 7077); assay: BSK_KF3CT_TIMP2: BioMAP Diversity Plus: KF3CT Assay for TIMP metallopeptidase inhibitor 2 (TIMP2) Biomarker Activity (AID 2283071); conditions: primary human keratinocytes with fibroblasts; actives raise or lower the signal
In short: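 Keratinocyte–fibroblast co-culture, 24 h exposure; TIMP-2 ELISA, DMSO-normalised bidirectional fit. Parallel SRB (0.1%, TCA-fixed, 560 nm) total-protein staining gauges cytotoxicity.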

[12] = read-out: Transforming growth factor beta 1 (TGFb1), TGFB1 (gene 7040); assay: BSK_KF3CT_TGFb1: BioMAP Diversity Plus: KF3CT Assay for Transforming growth factor beta 1 (TGFb1) Biomarker Activity (AID 2283072); conditions: primary human keratinocytes with fibroblasts; actives raise or lower the signal
In short: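 Signal changes in either direction, relative to DMSO, define activity here. TGF-b1 is read by ELISA from a human keratinocyte-fibroblast co-culture 24 h post-dose.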

[13] = read-out: C-C motif chemokine 2 (Homo sapiens) (UniProt P13500); assay: BSK_KF3CT_MCP1: BioMAP Diversity Plus: KF3CT Assay for Monocyte Chemoattractant Protein 1 (MCP1/CCL2) Biomarker Activity (AID 2283073); conditions: primary human keratinocytes with fibroblasts; actives raise or lower the signal
In short: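 Biomarker MCP-1 is measured by ELISA in primary human keratinocytes co-cultured with foreskin fibroblasts, 24 h after chemical treatment; DMSO serves as the negative control and activity baseline.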

[14] = read-out: Matrix Metallopeptidase 9 (MMP9), MMP9 (gene 4318); assay: BSK_KF3CT_MMP9: BioMAP Diversity Plus: KF3CT Assay for Matrix Metallopeptidase 9 (MMP9) Biomarker Activity (AID 2283074); conditions: primary human keratinocytes with fibroblasts; actives raise or lower the signal;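 on AC50: MMP9 protein level quantified by ELISA in the co-culture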
In short: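 Keratinocyte plus foreskin fibroblast human primary skin co-culture was dosed with chemical and MMP-9 was quantified by ELISA 24 h later. Bidirectional curve fitting used DMSO as negative control and activity baseline.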

[15] = read-out: urokinase plasminogen activator (uPA), PLAU (gene 5328); assay: BSK_KF3CT_uPA: BioMAP Diversity Plus: KF3CT Assay for urokinase plasminogen activator (uPA) Biomarker Activity (AID 2283075); conditions: primary human keratinocytes with fibroblasts; actives raise or lower the signal
In short: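 Human keratinocyte plus foreskin fibroblast primary co-culture exposed to chemical for 24 h. uPA levels were quantified by ELISA, and activity was fitted bidirectionally against a DMSO negative-control baseline.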

CD40, CD40 (gene 958) = assay: BSK_LPS_CD40: BioMAP Diversity Plus: LPS Assay for CD40 Biomarker Activity (AID 2283076); conditions: primary human HUVEC with PBMC; actives raise or lower the signal
In short: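 Using a multiplexed primary human co-culture (umbilical vein endothelium plus PBMC), CD40 was read by ELISA 24 h after dosing, with cytotoxicity tracked by sulforhodamine B staining of parallel cultures and activity fitted bidirectionally versus DMSO.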

[16] = read-out: E-selectin (Homo sapiens) (UniProt P16581); assay: BSK_LPS_Eselectin: BioMAP Diversity Plus: LPS Assay for Eselectin Biomarker Activity (AID 2283077); conditions: primary human HUVEC with PBMC; actives raise or lower the signal
In short: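 Dose chemical onto LPS-driven HUVEC/PBMC co-culture; after 24 h, run ELISA for E-selectin; fit up- and down-going responses relative to DMSO control.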

[17] = read-out: Interleukin-8 (IL8), CXCL8 (gene 3576); assay: BSK_LPS_IL8: BioMAP Diversity Plus: LPS Assay for Interleukin-8 (IL8) Biomarker Activity (AID 2283078); conditions: primary human HUVEC with PBMC; actives raise or lower the signal
In short: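 In this LPS system, chemical-treated human umbilical vein endothelium/PBMC co-cultures were harvested at 24 h for IL-8 ELISA.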

[18] = BSK_LPS_SRB: Viability Assessment in the BioMAP Diversity Plus: LPS Assay (AID 2283079); conditions: primary human HUVEC with PBMC;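 further: total protein by sulforhodamine B absorbance as a cytotoxicity measure; measured one day after compound addition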
In short: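 Cytotoxicity endpoint in human endothelial–PBMC co-culture: 24 h exposure, then SRB (0.1%) staining, 560 nm read.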

[19] = read-out: Interleukin-1 alpha (IL1a), IL1A (gene 3552); assay: BSK_LPS_IL1a: BioMAP Diversity Plus: LPS Assay for Interleukin-1 alpha (IL1a) Biomarker Activity (AID 2283080); conditions: primary human HUVEC with PBMC; actives raise or lower the signal
In short: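 Primary human HUVEC and PBMC co-culture stimulated with LPS is dosed and harvested at 24 h. Both increases and decreases in ELISA-measured IL-1a are scored relative to DMSO.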

Measured: AC50

E-selectin (Homo sapiens), sequence (P16581 whole entry, looked up): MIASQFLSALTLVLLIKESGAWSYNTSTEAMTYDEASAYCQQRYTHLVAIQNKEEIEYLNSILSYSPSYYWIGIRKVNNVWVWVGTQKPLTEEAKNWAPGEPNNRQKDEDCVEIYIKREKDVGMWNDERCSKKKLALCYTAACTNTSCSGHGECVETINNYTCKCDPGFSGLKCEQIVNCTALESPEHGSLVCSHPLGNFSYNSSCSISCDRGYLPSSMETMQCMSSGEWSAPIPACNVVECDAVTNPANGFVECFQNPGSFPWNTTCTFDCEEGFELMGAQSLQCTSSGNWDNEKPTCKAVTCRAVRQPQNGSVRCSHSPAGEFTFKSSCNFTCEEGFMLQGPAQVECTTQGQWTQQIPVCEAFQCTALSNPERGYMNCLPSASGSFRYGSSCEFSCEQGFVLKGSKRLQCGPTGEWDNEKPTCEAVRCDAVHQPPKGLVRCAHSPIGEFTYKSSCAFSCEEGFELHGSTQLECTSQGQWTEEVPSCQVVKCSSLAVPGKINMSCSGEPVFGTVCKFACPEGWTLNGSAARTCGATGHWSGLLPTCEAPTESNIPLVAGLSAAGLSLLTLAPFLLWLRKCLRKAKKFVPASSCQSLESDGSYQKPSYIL

CCCCCCCCC(=O)NCc1ccc(O)c(OC)c1
inactive: [1] | [2] | [3] | [4] | [5] | [7] | [8] | [9] | [10] | [11] | [12] | [13] | [14] | [15] | CD40, CD40 (gene 958) | [16] | [17] | [18]
active: [6] 0.155 µM | [19] 0.1 µM

NC(=O)O
inactive: [1] | [2] | [3] | [4] | [5] | [6] | [8] | [9] | [10] | [11] | [12] | [13] | [14] | [15] | CD40, CD40 (gene 958) | [16] | [17] | [18] | [19]

CC1(C)Cc2cccc(O)c2O1
inactive: [1] | [2] | [3] | [4] | [5] | [6] | [8] | [9] | [10] | [11] | [12] | [13] | [14] | [15] | CD40, CD40 (gene 958) | [16] | [17] | [18] | [19]

O=C(O)C(Cl)(Cl)Cl
inactive: [1] | [2] | [3] | [4] | [5] | [6] | [8] | [9] | [10] | [11] | [12] | [13] | [14] | [15] | CD40, CD40 (gene 958) | [16] | [17] | [18] | [19]

CCNc1nc(NC(C)(C)C)nc(SC)n1
active: [10] 20 µM | [11] 20 µM
inactive: [1] | [2] | [3] | [4] | [5] | [6] | [7] | [8] | [9] | [12] | [13] | [14] | [15] | CD40, CD40 (gene 958) | [16] | [17] | [18] | [19]

O=[N+]([O-])c1ccc2c3c(cccc13)CC2
active: [11] 11.4 µM
inactive: [1] | [2] | [3] | [4] | [5] | [6] | [8] | [9] | [10] | [12] | [13] | [14] | [15] | CD40, CD40 (gene 958) | [16] | [17] | [18] | [19]

CCOP(=S)(OCC)SCCS(=O)(=O)CC
inactive: [1] | [2] | [3] | [4] | [5] | [6] | [7] | [8] | [9] | [10] | [11] | [12] | [13] | [14] | [15] | CD40, CD40 (gene 958) | [16] | [17] | [18] | [19]

CC(C)(OO)c1ccccc1
active: [1] 34.8 µM | [2] 34.7 µM | [3] 34.4 µM | [4] 37.1 µM | [5] 28.6 µM | [6] 30.4 µM
inactive: [8] | [9] | [10] | [11] | [12] | [13] | [14] | [15] | CD40, CD40 (gene 958) | [16] | [17] | [18] | [19]

Oc1c(I)cc(I)cc1I
inactive: [2] | [3] | [4] | [5] | [9] | [13] | [17] | [19]
active: [1] 20 µM | [6] 11.5 µM | [8] 23 µM | [10] 27.7 µM | [11] 17 µM | [12] 7.06 µM | [14] 5.35 µM | [15] 31.2 µM | CD40, CD40 (gene 958) 14.2 µM | [16] 27.6 µM | [18] 20 µM

Nc1ncc([N+](=O)[O-])s1
inactive: [1] | [2] | [3] | [4] | [5] | [6] | [8] | [9] | [10] | [11] | [12] | [13] | [14] | [15] | CD40, CD40 (gene 958) | [16] | [17] | [18] | [19]

CC(=O)C(Cl)C(=O)N(C)C (stereo not drawn)
inactive: [1] | [2] | [3] | [4] | [5] | [8] | [9] | [11] | [12] | [13] | [14] | [15] | [18]
active: [10] 13.9 µM | CD40, CD40 (gene 958) 15.5 µM | [16] 15.4 µM | [17] 13.6 µM | [19] 14.4 µM

O=C1C2(Cl)C3(Cl)C4(Cl)C(Cl)(Cl)C5(Cl)C3(Cl)C1(Cl)C5(Cl)C24Cl (stereo not drawn)
active: [1] 16.4 µM | [2] 30 µM | [3] 31 µM | [4] 19.3 µM | [5] 4.35 µM | [9] 8.1 µM | [10] 22.9 µM | [11] 24.2 µM | [12] 6.14 µM | [13] 35.1 µM | [14] 8.52 µM | [15] 11.1 µM | CD40, CD40 (gene 958) 7.66 µM | [16] 11.1 µM | [17] 14.5 µM | [18] 6.4 µM | [19] 7.55 µM

Reference: PubChem BioAssay (EPA / NIEHS)
